# Measurements: PubChem BioAssay (Tox21)
# Results filed as inconclusive are left out. Entries that show only a call come without a potency. The source made the active and inactive calls. Unless noted, calls come from the whole dose curve; as a rule, active = well fitted curve in the direction sought with a large enough effect in the repeat runs; inconclusive = weak or mixed curves; inactive = no such curve, though single readings can be large; an effect the other way counts as inactive or inconclusive.
# Assays:
# [1] = qHTS assay to identify aromatase inhibitors - cell viability counter screen (AID 743084);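 note: cells stimulated with testosterone during compound exposure; nearly all actives have a fitted effect of over 55% in size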
# [2] = biological target: Aryl hydrocarbon receptor (Homo sapiens) (UniProt P35869); experiment: qHTS assay to identify small molecule that activate the aryl hydrocarbon receptor (AhR) signaling pathway (AID 743085);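 note: HG2L7.5c1 human HepG2 liver cells with stably integrated DRE-driven firefly reporter; series mostly up to about 70 µM; nearly all actives have a fitted effect of over 15% in size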
# Sequence of Aryl hydrocarbon receptor (Homo sapiens) (P35869 whole entry, looked up): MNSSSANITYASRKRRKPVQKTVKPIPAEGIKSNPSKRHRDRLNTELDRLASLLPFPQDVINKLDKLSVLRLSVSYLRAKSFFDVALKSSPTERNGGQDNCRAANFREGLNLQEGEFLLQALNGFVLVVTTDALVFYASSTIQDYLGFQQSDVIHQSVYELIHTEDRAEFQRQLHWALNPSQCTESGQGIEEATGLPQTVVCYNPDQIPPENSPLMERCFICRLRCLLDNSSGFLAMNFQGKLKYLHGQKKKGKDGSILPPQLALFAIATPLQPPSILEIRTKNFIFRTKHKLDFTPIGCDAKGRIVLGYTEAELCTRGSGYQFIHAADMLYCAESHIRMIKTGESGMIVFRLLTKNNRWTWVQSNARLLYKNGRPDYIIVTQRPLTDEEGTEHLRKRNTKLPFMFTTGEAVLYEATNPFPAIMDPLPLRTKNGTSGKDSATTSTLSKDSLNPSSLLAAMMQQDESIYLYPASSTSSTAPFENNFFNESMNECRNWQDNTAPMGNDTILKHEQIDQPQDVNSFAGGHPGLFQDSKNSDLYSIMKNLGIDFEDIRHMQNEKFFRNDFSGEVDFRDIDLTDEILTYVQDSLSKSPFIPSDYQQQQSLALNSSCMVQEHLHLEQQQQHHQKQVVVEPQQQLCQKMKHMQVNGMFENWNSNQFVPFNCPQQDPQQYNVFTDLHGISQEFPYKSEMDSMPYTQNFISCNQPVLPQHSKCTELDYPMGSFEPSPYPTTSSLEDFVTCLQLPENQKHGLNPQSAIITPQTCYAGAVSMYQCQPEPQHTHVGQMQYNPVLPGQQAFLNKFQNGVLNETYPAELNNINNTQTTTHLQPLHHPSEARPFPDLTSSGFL
# Procedure, shortened: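 Reporter assay in engineered HepG2 line HG2L7.5c1, whose plasmid carries twenty dioxin responsive elements upstream of firefly luciferase. Treatment lasted 24 h at 37C; ONE-Glo luminescence gauged induction.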
# [3] = qHTS assay to identify small molecule that activate the aryl hydrocarbon receptor (AhR) signaling pathway - cell viability counter screen (AID 743086);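 note: HepG2 liver cells carrying the AhR DRE luciferase reporter; series mostly up to about 70 µM; nearly all actives have a fitted effect of over 45% in size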
# Procedure, shortened: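 Cytotoxicity counter screen: CellTiter-Fluor signal (30 min, 37 C) in 4000 HepG2 cells/well carrying the DRE-luciferase reporter, following 24 h compound exposure at 37 C.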
# [4] = biological target: Peroxisome proliferator-activated receptor gamma (Homo sapiens) (UniProt P37231); experiment: qHTS assay to identify small molecule agonists of the peroxisome proliferator-activated receptor gamma (PPARg) signaling pathway (AID 743094; active = well fitted activation curve with a large enough effect in the signal ratio in the repeat runs, not every such curve was filed as active; the % refers to the signal ratio)
# Sequence of Peroxisome proliferator-activated receptor gamma (Homo sapiens) (P37231 whole entry, looked up): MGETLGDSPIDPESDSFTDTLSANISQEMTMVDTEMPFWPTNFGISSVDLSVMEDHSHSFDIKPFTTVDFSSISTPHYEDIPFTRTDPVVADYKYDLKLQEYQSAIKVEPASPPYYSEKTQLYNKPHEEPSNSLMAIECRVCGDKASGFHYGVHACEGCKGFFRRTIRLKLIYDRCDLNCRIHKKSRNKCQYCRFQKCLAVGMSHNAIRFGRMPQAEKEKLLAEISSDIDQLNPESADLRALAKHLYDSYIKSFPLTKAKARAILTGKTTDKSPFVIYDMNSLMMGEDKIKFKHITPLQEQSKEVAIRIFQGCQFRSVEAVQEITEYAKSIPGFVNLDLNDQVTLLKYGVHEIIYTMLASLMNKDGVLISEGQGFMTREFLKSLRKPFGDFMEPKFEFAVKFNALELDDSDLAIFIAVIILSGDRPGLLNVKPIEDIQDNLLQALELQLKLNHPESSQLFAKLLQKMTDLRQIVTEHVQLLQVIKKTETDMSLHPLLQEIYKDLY
# Procedure, shortened: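 Cells from the PPARg UAS-bla HEK293H line are plated and incubated 5 h at 37C. Compounds in DMSO are pinned in and left 17 h at 37C. LiveBLAzer B/G substrate is then added for 1 h at room temperature before fluorescence is measured.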
# [5] = qHTS assay to identify small molecule antagonists of the peroxisome proliferator-activated receptor gamma (PPARg) signaling pathway - cell viability counter screen (AID 743194); note: nearly all actives have a fitted effect of over 55% in size
# Procedure, shortened: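 Viability was measured as CellTiter-Glo luminescence in GeneBLAzer PPARg UAS-bla HEK293H cells. These cells had been exposed 17 h at 37 C to compounds together with rosiglitazone at 50 nM final, with the beta-lactamase readout taken in the same wells.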
# [6] = qHTS assay for small molecule agonists of the antioxidant response element (ARE) signaling pathway (AID 743202; active = well fitted activation curve with a large enough effect in the signal ratio in the repeat runs, not every such curve was filed as active; the % refers to the signal ratio; note: potency is the fitted concentration of half-maximal effect)
# Procedure, shortened: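 After 16 hours of compound treatment at 37 C, HepG2 cells with a stably integrated ARE-driven beta-lactamase reporter were loaded 2 hours at room temperature with LiveBLAzer B/G FRET substrate and fluorescence intensity measured.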
# [7] = qHTS assay for small molecule activators of the heat shock response signaling pathway - cell viability counter screen (AID 743209); note: nearly all actives have a fitted effect of over 50% in size
# Procedure, shortened: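 Cytotoxicity counter screen run in parallel with the HSE beta-lactamase reporter, using the same wells. HeLa HSE-bla cells received compound for 5 h at 37 C; ATP-based CellTiter-Glo luminescence was measured after 30 min at room temperature.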
# [8] = qHTS assay for small molecule activators of the heat shock response signaling pathway (AID 743210; active = well fitted activation curve with a large enough effect in the signal ratio in the repeat runs, with a control signal flat, not every such curve was filed as active; the % refers to the signal ratio; note: series mostly up to about 63 µM)
# Procedure, shortened: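 Compound exposure lasted 5 h at 37 C in HeLa cells carrying a heat-shock-element-driven beta-lactamase reporter. Read-out: fluorescence intensity after 2.5 h room-temperature loading with LiveBLAzer B/G FRET substrate.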
# [9] = qHTS assay to identify small molecule antagonists of the peroxisome proliferator-activated receptor delta (PPARd) signaling pathway - cell viability counter screen (AID 743213); note: nearly all actives have a fitted effect of over 50% in size
# Procedure, shortened: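 PPARd-bla HEK293H cells were treated with compounds plus agonist L165041 (300 nM final) for 17 h at 37 C. Viability was then read in the same wells by CellTiter-Glo luminescence after 30 min at room temperature.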
# [10] = biological target: Bile acid receptor (Homo sapiens) (UniProt Q96RI1); experiment: qHTS assay to identify small molecule antagonists of the farnesoid-X-receptor (FXR) signaling pathway (AID 743217; active = well fitted inhibition curve with a large enough effect in the signal ratio in the repeat runs, not every such curve was filed as active; the % refers to the signal ratio)
# Sequence of Bile acid receptor (Homo sapiens) (Q96RI1 whole entry, looked up): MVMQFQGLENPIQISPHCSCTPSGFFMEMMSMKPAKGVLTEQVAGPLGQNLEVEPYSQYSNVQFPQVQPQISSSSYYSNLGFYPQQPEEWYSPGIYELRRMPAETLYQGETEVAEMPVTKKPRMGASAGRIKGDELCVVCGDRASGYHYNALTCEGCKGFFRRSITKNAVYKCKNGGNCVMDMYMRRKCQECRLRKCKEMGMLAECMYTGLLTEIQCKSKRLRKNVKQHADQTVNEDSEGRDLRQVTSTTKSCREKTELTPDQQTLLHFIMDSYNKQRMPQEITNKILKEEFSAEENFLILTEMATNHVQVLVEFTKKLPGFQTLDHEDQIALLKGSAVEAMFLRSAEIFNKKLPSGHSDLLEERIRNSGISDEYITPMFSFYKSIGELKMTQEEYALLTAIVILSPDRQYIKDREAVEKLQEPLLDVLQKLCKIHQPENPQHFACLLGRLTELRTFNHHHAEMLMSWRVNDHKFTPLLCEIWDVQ
# Procedure, shortened: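 Cells carrying a UAS-driven beta-lactamase reporter (GeneBLAzer FXR-UAS-bla HEK 293T) were plated and rested 5 h at 37 °C. Compounds in DMSO were added alongside chenodeoxycholic acid agonist at 50 uM final and left 16 h at 37 °C before FRET substrate readout.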
# [11] = qHTS assay to identify small molecule agonists of the farnesoid-X-receptor (FXR) signaling pathway - cell viability counter screen (AID 743218); note: nearly all actives have a fitted effect of over 45% in size
# Procedure, shortened: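 Cells were seeded, left 5 h at 37 C and 5% CO2, then dosed with compound in DMSO for 16 h. After the beta-lactamase FRET read, CellTiter-Glo was added and luminescence measured 30 min later.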
# [12] = biological target: Bile acid receptor (Homo sapiens) (UniProt Q96RI1); experiment: qHTS assay to identify small molecule agonists of the farnesoid-X-receptor (FXR) signaling pathway (AID 743220; active = well fitted activation curve with a large enough effect in the signal ratio in the repeat runs, not every such curve was filed as active; the % refers to the signal ratio)
# Procedure, shortened: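 FXR-UAS-bla HEK 293T cells carrying a UAS-driven beta-lactamase reporter were plated for 5 h at 37C/5% CO2, then exposed to DMSO-dissolved Tox21 10K compounds for 16 h at 37C. A LiveBLAzer B/G FRET substrate was loaded for 2 h at room temperature before fluorescence reading.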
# [13] = qHTS assay to identify small molecule antagonists of the farnesoid-X-receptor (FXR) signaling pathway - cell viability counter screen (AID 743221; active = well fitted cell-killing curve with a large enough effect in the repeat runs, not every such curve was filed as active; note: nearly all actives have a fitted effect of over 50% in size)
# Procedure, shortened: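 CellTiter-Glo, 30 min RT, luminescence; same wells as the LiveBLAzer FRET read. Cells: FXR-UAS-bla HEK 293T. Treatment: compound with chenodeoxycholic acid 50 uM final, 16 h at 37 C.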
# [14] = biological target: Vitamin D3 receptor (Homo sapiens) (UniProt P11473); experiment: qHTS assay to identify small molecule agonists of the vitamin D receptor (VDR) signaling pathway (AID 743222; calls by dose curve)
# Sequence of Vitamin D3 receptor (Homo sapiens) (P11473 whole entry, looked up): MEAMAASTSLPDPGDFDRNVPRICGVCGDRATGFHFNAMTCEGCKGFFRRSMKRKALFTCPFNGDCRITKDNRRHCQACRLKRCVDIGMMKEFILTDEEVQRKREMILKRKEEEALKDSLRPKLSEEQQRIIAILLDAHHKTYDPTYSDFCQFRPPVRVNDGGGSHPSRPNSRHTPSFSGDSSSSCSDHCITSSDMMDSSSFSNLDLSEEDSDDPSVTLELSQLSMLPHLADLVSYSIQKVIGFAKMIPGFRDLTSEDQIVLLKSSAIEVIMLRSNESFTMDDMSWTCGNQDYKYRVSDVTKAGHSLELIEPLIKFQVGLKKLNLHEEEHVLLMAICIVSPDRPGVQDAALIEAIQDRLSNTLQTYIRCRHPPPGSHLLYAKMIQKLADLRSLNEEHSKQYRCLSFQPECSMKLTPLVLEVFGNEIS
# Procedure, shortened: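 Cells carrying a VDR-driven beta-lactamase reporter are seeded at 2,000 per well and rested 4 h. Compounds in DMSO are added for 16 h at 37C, and FRET substrate fluorescence is measured after 2 h at room temperature.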
# [15] = biological target: Vitamin D3 receptor (Homo sapiens) (UniProt P11473); experiment: qHTS assay to identify small molecule antagonists of the vitamin D receptor (VDR) signaling pathway (AID 743223; active = well fitted inhibition curve with a large enough effect in the signal ratio in the repeat runs, not every such curve was filed as active; the % refers to the signal ratio)
# Procedure, shortened: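 After VDR-bla cells are plated and left 4 h at 37C, DMSO-dissolved compounds and 3 nM (final) calcitriol agonist are added. Incubation continues 16 h at 37C; FRET beta-lactamase substrate then develops 2 h at room temperature.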
# [16] = qHTS assay for small molecule agonists of the antioxidant response element (ARE) signaling pathway - cell viability counter screen (AID 743203; calls by dose curve; note: nearly all actives have a fitted effect of over 55% in size)
# Procedure, shortened: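 Cytotoxicity was tested in parallel with the ARE reporter screen. ARE-bla HepG2 cells were exposed to compounds for 16 hrs, and viability was taken from CellTiter-Glo luminescence.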
# [17] = qHTS assay to identify small molecule agonists of the peroxisome proliferator-activated receptor delta (PPARd) signaling pathway - cell viability counter screen (AID 743211); note: nearly all actives have a fitted effect of over 55% in size
# Procedure, shortened: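 Multiplexed format: after the 2 h room-temperature LiveBLAzer B/G FRET step, CellTiter-Glo was added to the same wells. Luminescence after 30 min gave cell viability; compound exposure was 17 h at 37C.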
# [18] = biological target: Peroxisome proliferator-activated receptor delta (Homo sapiens) (UniProt Q03181); experiment: qHTS assay to identify small molecule agonists of the peroxisome proliferator-activated receptor delta (PPARd) signaling pathway (AID 743212; calls by dose curve)
# Sequence of Peroxisome proliferator-activated receptor delta (Homo sapiens) (Q03181 whole entry, looked up): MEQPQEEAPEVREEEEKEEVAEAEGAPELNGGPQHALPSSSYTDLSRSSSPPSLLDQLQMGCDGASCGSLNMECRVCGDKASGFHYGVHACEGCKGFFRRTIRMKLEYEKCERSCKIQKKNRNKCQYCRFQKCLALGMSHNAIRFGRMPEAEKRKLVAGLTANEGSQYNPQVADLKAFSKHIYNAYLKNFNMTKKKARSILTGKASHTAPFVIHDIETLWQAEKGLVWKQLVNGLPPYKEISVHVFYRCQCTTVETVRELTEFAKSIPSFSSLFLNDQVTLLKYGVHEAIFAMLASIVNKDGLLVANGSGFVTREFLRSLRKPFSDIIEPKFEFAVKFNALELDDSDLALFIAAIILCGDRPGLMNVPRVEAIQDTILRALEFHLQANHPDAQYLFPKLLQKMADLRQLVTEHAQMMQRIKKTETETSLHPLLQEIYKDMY
# Procedure, shortened: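 Beta-lactamase reporter readout: a ratiometric FRET signal from the LiveBLAzer substrate after 2 h at room temperature. Compound exposure at 37 °C in PPARδ-bla HEK293H cells driven by an upstream activator sequence.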
# [19] = biological target: Peroxisome proliferator-activated receptor delta (Homo sapiens) (UniProt Q03181); experiment: qHTS assay to identify small molecule antagonists of the peroxisome proliferator-activated receptor delta (PPARd) signaling pathway (AID 743215; active = well fitted inhibition curve with a large enough effect in the signal ratio in the repeat runs, not every such curve was filed as active; the % refers to the signal ratio;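 note: cells stimulated with agonist L165041 at 300 nM final during compound exposure; series mostly up to about 62 µM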)
# Procedure, shortened: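 Cells: HEK293H with a UAS-driven beta-lactamase reporter responsive to PPARd. Compounds were co-added with L165041 (300 nM, final) and incubated 17 h at 37 C before a 2 h room-temperature FRET substrate step and fluorescence reading.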
# [20] = biological target: Peroxisome proliferator-activated receptor gamma (Homo sapiens) (UniProt P37231); experiment: qHTS assay to identify small molecule antagonists of the peroxisome proliferator-activated receptor gamma (PPARg) signaling pathway (AID 743191; calls by dose curve; note: series mostly up to about 63 µM; nearly all actives have a fitted effect of over 30% in size)
# Procedure, shortened: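 Beta-lactamase reporter under UAS control in HEK293H PPARg-bla cells; compound treatment 17 h at 37C. Read-out: fluorescence intensity after 1 h room-temperature incubation with LiveBLAzer B/G FRET substrate.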
Structure (SMILES),Potency [1],Potency [2],outcome [3],Potency [4],Potency [5],Potency [6],outcome [7],Potency [8],Potency [9],outcome [10],Potency [11],outcome [12],outcome [13],outcome [14],outcome [15],Potency [16],Potency [17],outcome [18],outcome [19],Potency [20]
OCCN(CCO)c1ccccc1,inactive,inactive,inactive,inactive,inactive,inactive,inactive,inactive,inactive,inactive,inactive,inactive,inactive,inactive,inactive,–,–,–,–,–
CCCCC(=O)O[C@]1(C(=O)CO)[C@H](C)C[C@H]2[C@@H]3CCC4=CC(=O)C=C[C@]4(C)[C@@]3(F)[C@@H](O)C[C@@]21C,inactive,inactive,inactive,–,inactive,–,inactive,inactive,–,–,inactive,–,inactive,inactive,inactive,inactive,inactive,–,–,–
NS(=O)(=O)c1cc(-c2nn[nH]n2)c(NCc2cccs2)cc1Cl,inactive,inactive,inactive,–,inactive,10.6 µM (active),inactive,inactive,inactive,–,inactive,–,inactive,inactive,inactive,inactive,–,inactive,inactive,–
C=CC(C)(O)CC/C=C(\C)CCC=C(C)C (stereo unspecified),inactive,inactive,inactive,inactive,inactive,–,inactive,inactive,inactive,inactive,inactive,inactive,inactive,–,–,inactive,inactive,–,inactive,–
O=C(O)c1ccccc1Nc1cc(Cl)ccc1C(=O)O,inactive,inactive,inactive,–,inactive,inactive,inactive,–,–,–,inactive,–,inactive,inactive,inactive,inactive,–,–,–,–
C1CCOC1,inactive,inactive,inactive,–,inactive,inactive,inactive,inactive,inactive,inactive,inactive,inactive,inactive,inactive,inactive,inactive,–,–,–,–
CCOC(=O)c1ccccc1O,inactive,inactive,inactive,inactive,inactive,–,inactive,inactive,inactive,–,inactive,–,inactive,inactive,inactive,inactive,inactive,inactive,inactive,–
C=CCc1cc(OC)c(O)c(C(=O)NCCO)c1,inactive,inactive,inactive,inactive,–,–,inactive,inactive,inactive,inactive,inactive,inactive,inactive,inactive,inactive,inactive,inactive,–,–,–
NCCCN1CCN(CCCN)CC1,inactive,inactive,inactive,–,inactive,inactive,inactive,inactive,inactive,–,inactive,–,inactive,inactive,inactive,inactive,–,inactive,inactive,–
O=C(CC(=O)C(F)(F)F)c1ccccc1,inactive,inactive,inactive,–,inactive,inactive,inactive,–,inactive,–,inactive,–,inactive,inactive,inactive,inactive,inactive,inactive,inactive,–
CCCCCCCCCCCCOCCOS(=O)(=O)O,inactive,inactive,inactive,–,inactive,–,inactive,inactive,–,–,inactive,–,–,inactive,–,inactive,–,–,–,inactive
OCc1ccccc1O,inactive,inactive,inactive,–,inactive,–,inactive,inactive,inactive,inactive,inactive,–,inactive,inactive,inactive,inactive,inactive,–,–,–
CC(C)=CCC[C@](C)(O)[C@@H]1CC=C(C)CC1,inactive,inactive,inactive,inactive,inactive,–,–,–,inactive,–,inactive,–,–,inactive,–,inactive,–,inactive,–,–
CCOC(=O)C(Br)c1ccccc1 (stereo unspecified),inactive,inactive,inactive,inactive,inactive,–,inactive,inactive,inactive,–,inactive,–,inactive,inactive,–,inactive,inactive,–,inactive,–
CCCCCCCCCCCCCCCCOP(=O)([O-])OCC[N+](C)(C)C,inactive,inactive,inactive,inactive,–,inactive,–,–,–,–,–,–,inactive,inactive,inactive,inactive,–,inactive,inactive,–
C=O,inactive,inactive,inactive,–,inactive,inactive,inactive,inactive,inactive,–,inactive,–,inactive,inactive,inactive,inactive,–,–,–,–
OCc1c2ccccc2cc2ccccc12,inactive,inactive,inactive,inactive,inactive,–,inactive,inactive,inactive,–,inactive,–,inactive,inactive,inactive,inactive,inactive,–,inactive,–
O=C(O)[C@@H](O)[C@H](O)[C@H](O)[C@@H](O)C(=O)O,inactive,inactive,inactive,inactive,inactive,inactive,–,inactive,inactive,–,inactive,–,inactive,–,–,–,inactive,inactive,inactive,–
CC1(C)S[C@@H]2[C@H](NC(=O)C(C(=O)O)c3ccccc3)C(=O)N2[C@H]1C(=O)O (stereo partly specified),inactive,inactive,inactive,inactive,inactive,–,inactive,inactive,inactive,inactive,inactive,–,inactive,inactive,inactive,inactive,inactive,inactive,inactive,–
